{"source": "PubChem BioAssay (Tox21)", "note": "Results filed as inconclusive are left out. Activity calls are given as the source filed them. Calls follow the shape of the full dose curve.", "data": [{"molecular_target": "5-hydroxytryptamine receptor 2A (Homo sapiens) (UniProt P28223)", "sequence (P28223 whole entry, looked up)": "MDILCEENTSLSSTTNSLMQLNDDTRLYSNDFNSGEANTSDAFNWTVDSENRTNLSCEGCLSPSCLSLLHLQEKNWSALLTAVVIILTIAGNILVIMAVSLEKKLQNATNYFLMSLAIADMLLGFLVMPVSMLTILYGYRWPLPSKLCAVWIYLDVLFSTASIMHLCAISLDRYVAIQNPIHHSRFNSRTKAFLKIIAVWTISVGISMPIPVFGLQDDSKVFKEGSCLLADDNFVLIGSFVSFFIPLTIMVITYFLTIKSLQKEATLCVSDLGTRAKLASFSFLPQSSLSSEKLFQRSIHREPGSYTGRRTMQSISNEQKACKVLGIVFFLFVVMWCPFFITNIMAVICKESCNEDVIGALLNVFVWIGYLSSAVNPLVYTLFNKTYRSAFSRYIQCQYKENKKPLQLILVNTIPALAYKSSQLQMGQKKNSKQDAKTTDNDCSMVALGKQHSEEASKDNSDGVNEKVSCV", "assay": "5-hydroxytryptamine receptor 2A (HTR2A) small molecule antagonists, cell-based qHTS assay (AID 1963586); also: nearly all actives have a fitted effect of over 45% in size; also: potency is read from the fitted curve at half-maximal effect; as to activity, negative = inhibition: % is scaled to controls: 0 for no effect and ±100 for the full control effect", "conditions": "HTR2A-CHO cells, DOI-induced calcium flux, fluorescence; series mostly up to 61.5 µM; activity, negative = inhibition: at the top concentration", "outline": "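CHO cells stably expressing human HTR2A were plated for 18 h at 37 C, then loaded with calcium dye for 1 h. Compounds were preincubated 5 min at room temperature before DOI (4 nM solution) was added. Kinetic fluorescence was read for 3 min.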", "values": [{"compound": "CN=C(NC#N)Nc1ccc(C2=NNC(=O)CC2C)cc1", "note": "(configuration not stated)", "activity, negative = inhibition": "-28.9% [at 28.5 µM] (inactive)"}, {"compound": "CCC(=O)CC(C)CC", "note": "(configuration not stated)", "activity, negative = inhibition": "14.6% [at 0.233 µM] (inactive)"}, {"compound": "CCCCOCCOC(=O)COc1ccc(Cl)cc1Cl", "activity, negative = inhibition": "-16.4% (inactive)"}, {"compound": "CC(=O)CC(=O)OC(C)(C)C", "activity, negative = inhibition": "-0.318% (inactive)"}, {"compound": "CC(COC(C)(C)C)OCCCO", "note": "(configuration not stated)", "activity, negative = inhibition": "0.846% (inactive)"}, {"compound": "CCCC1CCCC(=O)O1", "note": "(configuration not stated)", "activity, negative = inhibition": "-6.83% (inactive)"}, {"compound": "CCCCCCCCCOC(=O)c1ccccc1C(=O)OCCCCCCCCC", "activity, negative = inhibition": "59.6% (inactive)"}, {"compound": "N#CC1(N)CCCCC1", "activity, negative = inhibition": "-1.21% (inactive)"}, {"compound": "Cc1ccc(-n2nc(C(C)(C)C)cc2NC(=O)Nc2ccc(OCCN3CCOCC3)c3ccccc23)cc1", "activity, negative = inhibition": "0.998% [at 28.5 µM] (inactive)"}, {"compound": "C=COCC(C)C", "activity, negative = inhibition": "-5.9% (inactive)"}, {"compound": "C/C=C/C(=O)OCC(C)C", "activity, negative = inhibition": "-0.0824% (inactive)"}, {"compound": "N#CSc1ccc(N)c([N+](=O)[O-])c1", "activity, negative = inhibition": "5.22% (inactive)"}, {"compound": "Cc1ccc(C(=O)Oc2ccc(C(O)CNC(C)(C)C)cc2OC(=O)c2ccc(C)cc2)cc1", "note": "(configuration not stated)", "activity, negative = inhibition": "49.6% [at 28.5 µM] (inactive)"}, {"compound": "C/C=C/C(=O)Oc1c(CCCCCC(C)C)cc([N+](=O)[O-])cc1[N+](=O)[O-]", "Potency": "21.1 µM (active)"}, {"compound": "O=C(CCCCCCCCc1cccnc1)N1CCC(C=C(c2ccccc2)c2ccccc2)CC1", "activity, negative = inhibition": "3.71% (inactive)"}, {"compound": "O=C1CCCN1CCO", "activity, negative = inhibition": "14.7% (inactive)"}, {"compound": "N=C(N)c1ccc(OCCCOc2ccc(C(=N)N)cc2)cc1", "activity, negative = inhibition": "31.3% [at 28.5 µM] (inactive)"}, {"compound": "COCCCCCCCCOCCC[Si](C)(O[Si](C)(C)C)O[Si](C)(C)C", "activity, negative = inhibition": "-7.76% (inactive)"}, {"compound": "Oc1ccc2c(c1)CCC2", "activity, negative = inhibition": "2.73% (inactive)"}, {"compound": "CCCCc1nc2cccnc2n1Cc1ccc(-c2ccccc2-c2nnn[nH]2)cc1", "activity, negative = inhibition": "-6.41% (inactive)"}, {"compound": "O=C(O)Cc1csc(-c2ccc(Cl)cc2)n1", "activity, negative = inhibition": "15.9% [at 28.5 µM] (inactive)"}, {"compound": "CCOC(=O)Nc1ccc(NCc2ccc(F)cc2)nc1N", "activity, negative = inhibition": "-5.59% [at 28.5 µM] (inactive)"}]}]}
